Records with an inconclusive call do not appear. The source made the active and inactive calls. The calls were made as follows: active = hit-call score of the fitted dose curve at least 0.9, where 1 is the maximum; inconclusive = response in the unintended direction; inactive = score below 0.9.
Experiments:
[1] = target: human Leukotriene B4 Receptor 1 (LTB4-BLT1), LTB4R (gene 1241) (UniProt Q15722); test: NVS_GPCR_hLTB4_BLT1: NovaScreen (NVS) G Protein-Coupled Receptor Assay for human Leukotriene B4 Receptor 1 (LTB4-BLT1) (AID 2283271)
Method: NVS_GPCR_hLTB4_BLT1 is a biochemical, single-readout assay that uses extracted gene-proteins from Human neutrophils in a cell-free assay. Measurements were taken 1 hour after chemical dosing in a 48-well plate.NVS_GPCR_hLTB4_BLT1 is one of one assay component(s) measured or calculated from the NVS_GPCR_hLTB4_BLT1 assay. It is designed to make measurements of radioligand binding, a form of binding reporter, as detected with scintillation counting signals by Filter-based radiodetection technology.Data from the assay component NVS_GPCR_hLTB4_BLT1 was analyzed into 1 assay endpoint. This assay endpoint, NVS_GPCR_hLTB4_BLT1, was analyzed in the positive analysis fitting direction relative to DMSO as the negative control and baseline of activity. Using a type of binding reporter, loss-of-signal activity can be used to understand changes in the binding as they relate to the gene LTB4R. Furthermore, this assay endpoint can be referred to as a primary readout, because the performed assay has only produced 1 assay endpoint. To generalize the intended target to other relatable targets, this assay endpoint is annotated to the gpcr intended target family, where the subfamily is rhodopsin-like receptor. […]

[2] = target: human Neuropeptide Receptor Y1 (NPY1), NPY1R (gene 4886) (UniProt P25929); test: NVS_GPCR_hNPY1: NovaScreen (NVS) G Protein-Coupled Receptor Assay for human Neuropeptide Receptor Y1 (NPY1) (AID 2283276)
Method in brief: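 Cell-free radioligand binding using receptor extracted from SK-N-MC cells, 1 h incubation, filter-based scintillation counting. Primary screen single concentration 25 uM in duplicate; actives followed in concentration series. Loss of bound signal scored versus DMSO.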

[3] = target: human Neurotensin Receptor (NTS), NTSR1 (gene 4923) (UniProt P30989); test: NVS_GPCR_hNTS: NovaScreen (NVS) G Protein-Coupled Receptor Assay for human Neurotensin Receptor (NTS) (AID 2283279)
Method in brief: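 Radioligand displacement on human NTSR1 protein from CHO cells, cell-free, 1 h, filter-based scintillation counting. Primary screen at 25 uM in duplicate; hits rerun in concentration-response up to 50 uM.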

Chain of human Neurotensin Receptor (NTS), NTSR1 (gene 4923) (P30989 whole entry, looked up): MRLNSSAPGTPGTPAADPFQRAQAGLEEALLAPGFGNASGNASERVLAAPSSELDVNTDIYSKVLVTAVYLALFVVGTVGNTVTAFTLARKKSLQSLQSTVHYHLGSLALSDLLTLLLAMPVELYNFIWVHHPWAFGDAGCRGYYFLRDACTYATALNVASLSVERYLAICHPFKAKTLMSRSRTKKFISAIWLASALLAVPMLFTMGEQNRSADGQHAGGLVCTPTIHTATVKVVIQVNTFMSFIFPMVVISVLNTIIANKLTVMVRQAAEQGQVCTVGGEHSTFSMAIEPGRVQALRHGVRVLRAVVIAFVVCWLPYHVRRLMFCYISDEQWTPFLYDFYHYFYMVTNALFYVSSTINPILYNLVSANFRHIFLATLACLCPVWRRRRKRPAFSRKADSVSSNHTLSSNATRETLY
Chain of human Leukotriene B4 Receptor 1 (LTB4-BLT1), LTB4R (gene 1241) (Q15722 whole entry, looked up): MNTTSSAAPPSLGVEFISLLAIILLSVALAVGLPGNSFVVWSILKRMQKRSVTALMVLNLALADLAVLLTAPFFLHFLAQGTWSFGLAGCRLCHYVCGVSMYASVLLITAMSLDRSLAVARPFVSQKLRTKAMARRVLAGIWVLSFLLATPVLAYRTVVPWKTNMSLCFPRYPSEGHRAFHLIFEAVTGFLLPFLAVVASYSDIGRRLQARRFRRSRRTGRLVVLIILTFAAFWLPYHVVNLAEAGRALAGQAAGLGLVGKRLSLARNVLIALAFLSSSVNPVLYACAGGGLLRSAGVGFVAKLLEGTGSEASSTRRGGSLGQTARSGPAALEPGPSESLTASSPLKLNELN
Chain of human Neuropeptide Receptor Y1 (NPY1), NPY1R (gene 4886) (P25929 whole entry, looked up): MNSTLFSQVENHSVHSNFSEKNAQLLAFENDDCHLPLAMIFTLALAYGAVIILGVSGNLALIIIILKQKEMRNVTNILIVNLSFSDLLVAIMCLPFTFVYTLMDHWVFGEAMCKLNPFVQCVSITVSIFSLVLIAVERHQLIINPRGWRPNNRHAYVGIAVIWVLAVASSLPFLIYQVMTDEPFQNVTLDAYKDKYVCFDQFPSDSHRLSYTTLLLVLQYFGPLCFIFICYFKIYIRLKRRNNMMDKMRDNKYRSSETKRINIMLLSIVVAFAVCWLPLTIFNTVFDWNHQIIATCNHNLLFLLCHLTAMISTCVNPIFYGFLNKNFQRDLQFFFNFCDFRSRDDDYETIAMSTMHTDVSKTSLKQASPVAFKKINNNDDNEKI

CCOC(=O)CCC(=O)OCC
AC50 [1]: 25 µM (active)

CCCCC(CC)COC(=O)CC(C(=O)OCC(CC)CCCC)S(=O)(=O)O (stereo unspecified)
AC50 [1]: 25 µM (active)

NC(=O)Cn1c(=O)cc(CCN2CCN(c3nccc4sccc34)CC2)c2ccc(F)cc21
AC50 [2]: 9.95 µM (active)

CC(=O)Oc1ccccc1C(=O)O
AC50 [2]: 4.96 µM (active)

NCCO
AC50 [3]: 37.9 µM (active)

Cc1cccc(C)c1O
outcome [3]: inactive
